Screens: PubChem, National Center for Advancing Translational Sciences (NCATS)
Only some compounds are listed: those with a hit (about 6.2% of all), similar ones and a draw of the others.
RORgamma inh: qHTS for inhibitors of ROR gamma transcriptional activity. Nuclear receptor ROR-gamma (Mus musculus), P51450. Potency, µM (titrated, usually from 53.6 µM), actives largely listed as inhibitors. 5.4% of 310,000 active. AID 2551, 2010. Drosophila S2 Gal4-RORgamma UAS-luciferase reporter, 20 h; further: nearly all actives have a fitted effect of over 60% in size
Target sequence (P51450 whole entry, looked up, the tested form may be a part): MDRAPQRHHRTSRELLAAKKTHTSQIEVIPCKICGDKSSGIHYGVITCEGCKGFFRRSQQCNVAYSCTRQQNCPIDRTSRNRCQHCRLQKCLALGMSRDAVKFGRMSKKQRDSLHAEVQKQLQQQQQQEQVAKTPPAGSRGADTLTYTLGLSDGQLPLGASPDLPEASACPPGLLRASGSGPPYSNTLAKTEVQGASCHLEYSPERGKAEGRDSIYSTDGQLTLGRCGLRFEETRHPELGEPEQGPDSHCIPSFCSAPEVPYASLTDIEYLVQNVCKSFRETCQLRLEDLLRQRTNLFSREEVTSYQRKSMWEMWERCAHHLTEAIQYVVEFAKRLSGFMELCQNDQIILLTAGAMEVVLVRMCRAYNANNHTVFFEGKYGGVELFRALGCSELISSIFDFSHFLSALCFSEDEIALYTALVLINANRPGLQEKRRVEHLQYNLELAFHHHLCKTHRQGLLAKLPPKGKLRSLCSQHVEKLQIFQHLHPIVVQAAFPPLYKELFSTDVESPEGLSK
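Stably transfected Drosophila Schneider cells are the test system, with ROR gamma fused to Gal4 and luciferase under UAS control; luminescence is read after 20 hr of 700 uM copper sulfate induction at ambient temperature.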
KinaseGlo FLuc: Counterscreen for Luciferase (Kinase-Glo TM) Inhibition; Luciferin 4-monooxygenase (Photuris pensylvanica), Q27757; 0.28% of 200,000 active; Kinase-Glo luciferase, ATP luminescence, 8 min; Potency, µM (doses to about 38.3 µM), most hits filed as inhibitors; AID 1379, 2008; further: nearly all actives have a fitted effect of over 60% in size
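Inhibition of Kinase-Glo luciferase light generation was assessed at 10 uM ATP in pH 7.2 imidazole buffer, with luminescence measured after eight minutes at ambient temperature.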
Gal4-VP16 FLuc: VP16 counterscreen qHTS for inhibitors of ROR gamma transcriptional activity; AID 2546, 2010; Drosophila S2 Gal4-VP16 UAS-luciferase, luminescence, 20 h; 3.5% of 310,000 active; Potency, µM (highest dose often 53.6 µM), hits mostly inhibitors;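 further: Gal4-VP16 expression switched on by copper sulfate through the metallothionein promoter; nearly all actives have a fitted effect of over 50% in size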
A number is an active result; i = inactive; ? = inconclusive; nt = no result given; [ ] = dose if it differs, or a comment. The call rests on the fitted dose curve; in most records, active means well fitted curve in the direction sought with a large enough effect; inconclusive means small, poorly fitted or top-dose-only effect, or another doubt; inactive means no such curve, though single readings can be large; an effect the other way counts as inactive or inconclusive.

SMILES	RORgamma inh	KinaseGlo FLuc	Gal4-VP16 FLuc
Cc1cc(C)c2nc(/N=C(\N)NC(=O)Nc3ccccc3)nc(C)c2c1	i	i	i
Cc1ccc(NCCC(=O)c2cccc([N+](=O)[O-])c2)c(C)c1	10µM	i	?
C=CCNC(=O)c1ccc([N+](=O)[O-])c(Cl)c1	i	i	i
CCOC(=O)[C@]1(C(NC(=O)OC)c2cccc(C)c2)CCCC1=O (stereo partly specified)	i[10 µM]	nt	i[10 µM]
Cc1cc2ccccn2c1C(=O)c1ccncc1	i	i	i
CC(=O)c1ccc(NC(=S)NCCc2ccc(S(N)(=O)=O)cc2)cc1	?	i	i
Cc1cc(C)nc(/N=c2/ssnc2Cl)c1	20µM	i	?
Nn1cc(-c2ccccc2)nc1SCC(=O)NCCc1ccccc1	i	i	i
CCCCCC(O)/C=C/C=O (stereo unspecified)	i	i	i
NC1=C([N+](=O)[O-])C(c2ccc(F)cc2)C2=C(CCCC2=O)O1 (stereo unspecified)	i	i	i
C=CCN1c2ccccc2[C@]23C[C@@H](C(=O)OC)N(S(=O)(=O)c4cccs4)C2=NC(C(=O)OC)=C(C(=O)OC)[C@H]13	nt	i[7.66 µM]	nt
CCN(CC)S(=O)(=O)c1ccc(C)c(NC(=S)NC2CCCCC2)c1	10µM	nt	?
CN1CCC=C(C(=O)N2c3ccccc3Sc3ccc(Cl)cc32)C1	i	nt	i
O=C(CC1C(=O)NC2CCCCC2N1C(=O)c1ccc([N+](=O)[O-])cc1)Nc1ccccc1 (stereo unspecified)	i	i	i
Cc1cccc(CN2CC34C=CC(CC3S2(=O)=O)O4)c1 (stereo unspecified)	i	nt	?
Cc1cccc(C(=O)O/N=C(\N)Cc2cccc3ccccc23)c1	?	nt	11µM
COc1ccc(NC(=S)NC(=O)c2cccnc2)cc1	11µM	nt	?
CCOc1cc2[nH]c(=S)n(C3CC3)c(=O)c2cc1OCC	4.47µM	i	15.8µM
CC(C)NC(=S)Nc1ccc2cn[nH]c2c1	i	i	i
CCOc1ccc(NC(=O)c2nccnc2CO)cc1	?	7.9µM	?
Cc1cccc(N/C=C(\[N+](=O)[O-])S(=O)(=O)c2ccccc2)c1C	i	i	i
CCOC(=O)N1CCC(NC(=O)CS(=O)Cc2nc(-c3ccc(Cl)cc3)oc2C)CC1 (stereo unspecified)	i	nt	i
O=S(=O)(Cc1ccccc1)C1CCCCC1O (stereo unspecified)	i	nt	i
Cc1cc(C(=O)N/N=C\c2cc(C(C)(C)C)c(O)c(C(C)(C)C)c2)n[nH]1	6.31µM	nt	3.55µM
Cc1cc(CSC(=N)N)c(CSC(=N)N)cc1C	i	nt	i
SMILES	RORgamma inh	KinaseGlo FLuc	Gal4-VP16 FLuc
COc1ccc(-n2c(=S)[nH]c3ncccc3c2=O)cc1	?	nt	i
CCCCCCCCc1nnc(N)s1	i	nt	i
COc1ccnc2c1c(=O)n(Cc1cccc(Cl)c1)c(=O)n2C	i	nt	i
CC(=O)/C(=N\Nc1ccccc1)Sc1cccc2cccnc12	14.1µM	i	?
Cc1occc1C(=O)N/N=C/c1c[nH]c2ccccc12	?	i	i
O=C(Nc1nccs1)C1(S(=O)(=O)c2ccc(Cl)cc2)CC1	7.1µM	nt	?
CCOC(=O)N/N=C/c1ccc(F)cc1F	i	i	i
O=C(Nc1cccnc1)c1cccs1	i	i	i
CCOc1ccc(NC(=S)Nc2ccc3nsnc3c2)cc1	i	i	?
CCOc1cc(/C=C2\COc3ccccc3C2=O)cc(Br)c1OCC(=O)N(C)C	?	nt	20µM
Cc1ccc(SCC(=O)OCC(=O)NC(C)c2ccc(Br)cc2)cc1 (stereo unspecified)	i	nt	i
CCC1=NN(C(=O)CCc2ccccc2)C(O)(C(F)(F)F)C1 (stereo unspecified)	12.6µM	i	?
CCC(C)C(=O)Nc1nccs1 (stereo unspecified)	5.6µM	i	18µM
C/C(=N\NC(=O)c1cccnc1)c1cccc([N+](=O)[O-])c1	i	i	i[10 µM]
Oc1c(Cl)cc(Cl)cc1/C=N/c1nccs1	12.6µM	i	?
CCOc1ccc(C(=O)Nc2nnc(S(=O)(=O)N(C)Cc3ccco3)s2)cc1	i	nt	i
COc1cccc(C(C(=O)NC(C)(C)C)N(CCc2ccccc2)C(=O)CCC(=O)Nc2cc(C)on2)c1OC (stereo unspecified)	i	nt	i
COc1ccc(C(=O)Nc2nc3ccccc3[nH]2)cc1	2.8µM	nt	6.3µM
O=C(N/N=C/c1nn(-c2ccccc2)cc1-c1ccc(Cl)cc1)c1ccncc1	i	i	i
CN1C(=O)C[C@H](C(=O)O)[C@@H]1c1cccnc1	i	nt	i
FC(F)(F)c1cccc(-c2nc3nc(Cl)c(Cl)nc3[nH]2)c1	10µM	i[7.66 µM]	5.6µM
Cc1c(CCOC(=O)c2ccc(N3CCOCC3)c([N+](=O)[O-])c2)sc[n+]1CC#N	i	nt	i
COc1ccccc1N(Cc1ccccc1)S(=O)(=O)c1cc(C(=O)O)ccc1Cl	i	i	i
CC(C)c1ccc(NC(=S)NC2CCCCCC2)cc1	2.24µM	i	15.8µM
Cc1cccc(NCCC(=O)c2ccc([N+](=O)[O-])cc2)c1C	i	i	i[10 µM]
SMILES	RORgamma inh	KinaseGlo FLuc	Gal4-VP16 FLuc
CN(C)CCNC(=O)c1cc(Br)ccc1Cl	i	i	i
Oc1ccc(/C=N/Nc2nccnc2Cl)cc1	i	3.5µM	i
CCOC(=O)Cc1c[nH]c(=S)[nH]c1=O	i	nt	i
OC(COC(c1ccc(F)cc1)c1ccc(F)cc1)CN1CCCC1 (stereo unspecified)	i	nt	i
CC(=O)c1cccc(NC(=S)NC(=O)CC(C)C)c1	?	i	7.94µM
CCOC(=O)c1sc(N/N=C/c2ccc(N(C)C)cc2)nc1C	?	nt	11µM
CCN(c1ccccc1)S(=O)(=O)c1ccc(Cl)c(NC(=O)COC(=O)c2cc(O)c3ccccc3c2O)c1	10µM	nt	12.6µM
Cc1cc(C(=O)N/N=C/c2cccn2C)no1	i	i	i
Cc1noc(C)c1S(=O)(=O)N(CC(=O)NC1CCCC1)c1ccc(C(C)C)cc1	i	nt	i
CC(C)C[C@H](N)c1nnc(S(=O)(=O)Cc2cccc(F)c2)o1	6.31µM	i	?
CC(/C=C/C(=O)c1ccc(C)cc1)=C\c1ccccc1	i	i	i
CN1CCC(OC(=O)C(Oc2ccc(Cl)cc2)Oc2ccc(Cl)cc2)CC1	i	nt	i
O=C(/C(=C\c1ccccc1)c1nc2ccccc2[nH]1)c1ccc(Cl)cc1	?	i	?
Clc1ccc(-c2nnc3n2CCCCC3)cc1	i	i	i
Cn1c(-c2csc(-c3cccc(C(F)(F)F)c3)n2)n[nH]c1=S	4.47µM	i	i
COc1ccc(C(=S)N2CCOCC2)cc1OC(=O)c1ccc([N+](=O)[O-])cc1	i	nt	i
CSc1n[nH]c(=O)n1-c1ccc(Cl)cc1	i	nt	i
CCOc1cccc(/C=N/NC(=O)c2cc(-c3cccn3C)n[nH]2)c1O	2.8µM	i	5µM
CCCCC(=O)NC(=S)Nc1ccc(NC(=O)C(C)C)c(OC)c1	?	i	?
Cc1ccc(C)c(-n2[nH]c3c4c(ccc3c2=O)C(=O)c2ccccc2C4=O)c1	6.3µM	i	i
